Inconclusive results are not listed. Activity calls are given as the source filed them. The call rests on the fitted dose curve; in most records, active means well fitted cell-killing curve with a large enough effect; inconclusive means small, poorly fitted or top-dose-only effect, or effect the other way; inactive means no such curve, though single readings can be large or run the other way.
Tests used:
[1] = Quantitative High-Throughput drug screen in 47 multiple myeloma cell lines against the NCATS MIPE library collection: OCIMY1_PLB cell viability assay (AID 1918979); further: nearly all actives have a fitted effect of over 35% in size;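 on viability: series mostly up to about 46 µM; 100% = DMSO-only wells and 0% = cell-free media-only wells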
Summary of the method: (§1)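 Readout: median RLU from CellTiter-Glo after 5 min at room temperature. Preceding step was 48 h drug treatment of 500 cells/well at 37 °C, 5% CO2, with DMSO-only and media-only control wells.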

[2] = Quantitative High-Throughput drug screen in 47 multiple myeloma cell lines against the NCATS MIPE library collection: MM1R_ATCC cell viability assay (AID 1918981); further: nearly all actives have a fitted effect of over 35% in size
Summary of the method: as §1

[3] = Quantitative High-Throughput drug screen in 47 multiple myeloma cell lines against the NCATS MIPE library collection: LP1_DSMZ cell viability assay (AID 1918982); further: nearly all actives have a fitted effect of over 35% in size
Summary of the method: as §1

[4] = Quantitative High-Throughput drug screen in 47 multiple myeloma cell lines against the NCATS MIPE library collection: KMS28PE_JCRB cell viability assay (AID 1918983); further: nearly all actives have a fitted effect of over 35% in size
Summary of the method: as §1

[5] = Quantitative High-Throughput drug screen in 47 multiple myeloma cell lines against the NCATS MIPE library collection: L363_DSMZ cell viability assay (AID 1918984); further: nearly all actives have a fitted effect of over 40% in size
Summary of the method: as §1

[6] = Quantitative High-Throughput drug screen in 47 multiple myeloma cell lines against the NCATS MIPE library collection: OCIMY5_PLB cell viability assay (AID 1918988); further: nearly all actives have a fitted effect of over 65% in size
Summary of the method: as §1

[7] = Quantitative High-Throughput drug screen in 47 multiple myeloma cell lines against the NCATS MIPE library collection: OPM1_PLB cell viability assay (AID 1918989); further: nearly all actives have a fitted effect of over 40% in size
Summary of the method: as §1

[8] = Quantitative High-Throughput drug screen in 47 multiple myeloma cell lines against the NCATS MIPE library collection: SKMM1_PLB cell viability assay (AID 1919863); conditions: SKMM1 myeloma viability, CellTiter-Glo ATP, 48 h; viability: hits give low values; further: nearly all actives have a fitted effect of over 35% in size; on viability: series mostly up to about 46 µM
Summary of the method: as §1

[9] = Quantitative High-Throughput drug screen in 47 multiple myeloma cell lines against the NCATS MIPE library collection: U266_ATCC cell viability assay (AID 1919864); further: nearly all actives have a fitted effect of over 35% in size
Summary of the method: as §1

[10] = Quantitative High-Throughput drug screen in 47 multiple myeloma cell lines against the NCATS MIPE library collection: XG6_PLB cell viability assay (AID 1919865); further: nearly all actives have a fitted effect of over 40% in size
Summary of the method: as §1

[11] = Quantitative High-Throughput drug screen in 47 multiple myeloma cell lines against the NCATS MIPE library collection: XG1_PLB cell viability assay (AID 1919866); further: nearly all actives have a fitted effect of over 35% in size
Summary of the method: as §1

[12] = Quantitative High-Throughput drug screen in 47 multiple myeloma cell lines against the NCATS MIPE library collection: PE2_PLB cell viability assay (AID 1919869); further: nearly all actives have a fitted effect of over 35% in size
Summary of the method: as §1

[13] = Quantitative High-Throughput drug screen in 47 multiple myeloma cell lines against the NCATS MIPE library collection: RPMI8226_ATCC cell viability assay (AID 1919871); further: nearly all actives have a fitted effect of over 30% in size
Summary of the method: as §1

[14] = Quantitative High-Throughput drug screen in 47 multiple myeloma cell lines against the NCATS MIPE library collection: OPM2_DSMZ cell viability assay (AID 1919872); further: nearly all actives have a fitted effect of over 30% in size
Summary of the method: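 qHTS of the MIPE 4.0 collection: 500 myeloma cells/well, 48 h drug exposure at 37C in 5% CO2, then CellTiter-Glo for 5 min at room temperature before luminescence reading.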

[15] = Quantitative High-Throughput drug screen in 47 multiple myeloma cell lines against the NCATS MIPE library collection: MM1S_ATCC cell viability assay (AID 1918980); further: nearly all actives have a fitted effect of over 45% in size
Summary of the method: as §1

[16] = Quantitative High-Throughput drug screen in 47 multiple myeloma cell lines against the NCATS MIPE library collection: KMS34_JCRB cell viability assay (AID 1918985); further: nearly all actives have a fitted effect of over 40% in size
Summary of the method: as §1

[17] = Quantitative High-Throughput drug screen in 47 multiple myeloma cell lines against the NCATS MIPE library collection: VP6_DJ cell viability assay (AID 1919867); further: nearly all actives have a fitted effect of over 40% in size
Summary of the method: as §1

[18] = Quantitative High-Throughput drug screen in 47 multiple myeloma cell lines against the NCATS MIPE library collection: PCM6_Riken cell viability assay (AID 1919870); further: nearly all actives have a fitted effect of over 30% in size
Summary of the method: as §1

[19] = Quantitative High-Throughput drug screen in 47 multiple myeloma cell lines against the NCATS MIPE library collection: OCIMY7_PLB cell viability assay (AID 1918987); further: nearly all actives have a fitted effect of over 65% in size
Summary of the method: as §1

[20] = Quantitative High-Throughput drug screen in 47 multiple myeloma cell lines against the NCATS MIPE library collection: UTMC2_PLB cell viability assay (AID 1919868); further: nearly all actives have a fitted effect of over 55% in size
Summary of the method: as §1
Potency means the concentration at half of the fitted maximal effect.

Cc1cc(=O)oc2cc(O)ccc12
inactive: Potency [1] | Potency [3] | Potency [4] | Potency [5] | Potency [6] | Potency [7] | viability [8] 114% | Potency [9] | Potency [10] | Potency [11] | Potency [12] | Potency [13] | Potency [14]
active: Potency [2] 6.62 µM

O=C(NCCO[N+](=O)[O-])c1cccnc1
inactive: Potency [1] | Potency [3] | Potency [16] | Potency [6] | Potency [7] | Potency [11] | Potency [17] | Potency [12] | Potency [18] | Potency [14]
active: Potency [15] 4.69 µM

Nc1cc(C(Cl)=C(Cl)Cl)c(S(N)(=O)=O)cc1S(N)(=O)=O
active: Potency [15] 0.059 µM | Potency [19] 11.8 µM | Potency [10] 11.8 µM
inactive: Potency [1] | Potency [2] | Potency [3] | Potency [4] | Potency [16] | Potency [7] | Potency [9] | Potency [12] | Potency [18] | Potency [13] | Potency [14]

O=C(O)c1cccnc1Nc1cccc(C(F)(F)F)c1
active: Potency [17] 3.32 µM
inactive: Potency [1] | Potency [15] | Potency [2] | Potency [3] | Potency [5] | Potency [19] | Potency [7] | viability [8] 127% | Potency [10] | Potency [11] | Potency [20] | Potency [18] | Potency [13] | Potency [14]

Cc1cc(C2CCCCC2)n(O)c(=O)c1
active: Potency [1] 16.6 µM | Potency [15] 0.935 µM | Potency [2] 1.48 µM | Potency [3] 14.8 µM | Potency [5] 7.43 µM | Potency [16] 5.26 µM | Potency [19] 7.43 µM | Potency [6] 2.09 µM | Potency [7] 9.35 µM | Potency [8] 9.35 µM | Potency [11] 8.33 µM | Potency [17] 8.33 µM | Potency [12] 8.33 µM | Potency [18] 8.33 µM

O=C1c2ccccc2-c2n[nH]c3cccc1c23
inactive: Potency [1] | Potency [3] | Potency [4] | Potency [9] | Potency [14]
active: Potency [15] 14.8 µM

CCCCN(CCCC)CCC(O)c1cc2c(Cl)cc(Cl)cc2c2cc(C(F)(F)F)ccc12 (centres undefined)
inactive: Potency [1] | Potency [15] | Potency [5] | Potency [9] | Potency [13] | Potency [14]
active: Potency [6] 11.8 µM | Potency [10] 26.4 µM | Potency [11] 18.7 µM | Potency [17] 18.7 µM

CN(C)[C@@H](CCOc1cccc2ccccc12)c1ccccc1
active: Potency [15] 23.5 µM | Potency [6] 20.9 µM | Potency [7] 16.6 µM | Potency [11] 16.6 µM | Potency [17] 26.4 µM | Potency [12] 23.5 µM | Potency [18] 18.7 µM | Potency [13] 16.6 µM
inactive: Potency [1]

Cn1c(NCCN(CCO)CCCc2ccc([N+](=O)[O-])cc2)cc(=O)n(C)c1=O
inactive: Potency [1] | Potency [19] | viability [8] 107% | Potency [13] | Potency [14]
active: Potency [15] 23.5 µM | Potency [11] 26.4 µM | Potency [17] 18.7 µM

O=Nc1c(-c2c(O)[nH]c3cc(Br)ccc23)[nH]c2ccccc12
active: Potency [1] 26.4 µM | Potency [15] 11.8 µM | Potency [2] 16.6 µM | Potency [3] 13.2 µM | Potency [4] 23.5 µM | Potency [5] 4.69 µM | Potency [16] 3.32 µM | Potency [19] 1.87 µM | Potency [6] 7.43 µM | Potency [7] 5.26 µM | Potency [8] 20.9 µM | Potency [9] 16.6 µM | Potency [11] 5.9 µM | Potency [17] 5.26 µM | Potency [20] 8.33 µM | Potency [12] 5.26 µM | Potency [18] 3.32 µM | Potency [13] 18.7 µM | Potency [14] 20.9 µM

COc1ccc(C2(C#N)CCC(C(=O)O)CC2)cc1OC1CCCC1 (centres undefined)
inactive: Potency [1] | Potency [2] | Potency [3] | Potency [4] | viability [8] 137% | Potency [9] | Potency [12] | Potency [13] | Potency [14]
active: Potency [15] 26.4 µM | Potency [17] 16.6 µM | Potency [18] 16.6 µM

NCCCCNCCCN
active: Potency [1] 10.5 µM | Potency [15] 3.32 µM | Potency [2] 2.96 µM | Potency [3] 16.6 µM | Potency [16] 9.35 µM | Potency [19] 10.5 µM | Potency [6] 14.8 µM | Potency [7] 23.5 µM | Potency [8] 20.9 µM | Potency [9] 7.43 µM | Potency [11] 20.9 µM | Potency [17] 26.4 µM | Potency [12] 16.6 µM | Potency [18] 16.6 µM | Potency [13] 23.5 µM | Potency [14] 20.9 µM

CCN(CC)CCOc1ccc(Nc2ncc3cc(-c4c(Cl)cccc4Cl)c(=O)n(C)c3n2)cc1
active: Potency [1] 2.96 µM | Potency [15] 2.35 µM | Potency [2] 1.32 µM | Potency [3] 1.87 µM | Potency [4] 1.18 µM | Potency [19] 1.48 µM | Potency [6] 0.105 µM | Potency [7] 0.0187 µM | Potency [8] 5.26 µM | Potency [9] 10.5 µM | Potency [10] 0.0296 µM | Potency [11] 0.59 µM | Potency [17] 0.0083 µM | Potency [20] 0.132 µM | Potency [12] 0.0418 µM | Potency [18] 0.935 µM | Potency [13] 2.35 µM | Potency [14] 1.18 µM

NC(=NCc1ccccc1)NC(=O)c1nc(Cl)c(N)nc1N
inactive: Potency [1] | Potency [2] | Potency [3] | Potency [16] | Potency [6] | viability [8] 140% | Potency [20] | Potency [13] | Potency [14]
active: Potency [15] 0.935 µM | Potency [5] 23.5 µM | Potency [19] 8.33 µM | Potency [9] 1.48 µM | Potency [10] 0.935 µM | Potency [11] 2.64 µM | Potency [17] 7.43 µM | Potency [12] 9.35 µM | Potency [18] 4.69 µM
